PubChem BioAssay AID743373 (National Center for Advancing Translational Sciences (NCATS), 2014)
Values joined by “and” are separate entries in the source; they are usually repeats but may differ in a detail not shown here. Identical values can stand only once. Results filed as inconclusive are left out. Active and inactive are the calls of the source. Calls follow the shape of the dose curve; as a rule, active = well fitted inhibition curve with a large enough effect; inconclusive = small, poorly fitted or top-dose-only effect; inactive = flat fitted curve, though single readings scatter.

What follows are compounds tested against Galactokinase (Homo sapiens) (UniProt P51570) (assay: qHTS for Inhibitors of Human Galactokinase (GALK): Confirmation Assay for SAR round 4). Conditions: recombinant GALK, ADP-Glo luminescence, 1 h; series mostly up to 57.5 µM; activity, negative = inhibition: at the top concentration.
Sequence of Galactokinase (Homo sapiens) (P51570 whole entry, looked up): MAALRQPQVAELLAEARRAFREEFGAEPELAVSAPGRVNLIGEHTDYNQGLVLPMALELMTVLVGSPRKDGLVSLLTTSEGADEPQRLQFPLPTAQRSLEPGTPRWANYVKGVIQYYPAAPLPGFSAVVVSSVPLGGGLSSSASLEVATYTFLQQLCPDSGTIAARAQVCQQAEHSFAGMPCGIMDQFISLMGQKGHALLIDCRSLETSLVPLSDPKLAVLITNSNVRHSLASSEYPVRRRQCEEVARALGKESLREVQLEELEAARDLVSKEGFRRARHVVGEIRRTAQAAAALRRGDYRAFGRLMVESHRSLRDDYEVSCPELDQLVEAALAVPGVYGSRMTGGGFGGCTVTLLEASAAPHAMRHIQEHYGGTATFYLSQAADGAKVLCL
Description: Inherited deficiency of galactose-1-phosphate uridyltransferase (GALT) can result in a potentially lethal disorder called Classic Galactosemia (OMIM 230400). Several lines of evidence indicate that an elevated level of galactose-1-phosphate (gal-1-p), the product of galactokinase (GALK), is a major, if not sole, pathogenic mechanism in patients with classic galactosemia. Therefore, finding inhibitors of GALK is a potential novel therapy for this inherent metabolic disease and is the long term goal of this project. Active compounds observed in the qHTS GALK assay (AID: 1868) were cherry picked and re-screened for validation. GALK (provided by Kent Lai) was assayed using ATP and D-(+)-Galactose (Sigma-Aldrich cat# G0750) as substrates. Promega ADP-Glo technology was used to detect the ADP product formed after the kinase reaction. Kinase reactions with and without GALK were used as negative and positive controls together with Protein Tyrosine Phosphatase CD45 inhibitor (EMD Bioscience cat# 540215) which is shown to inhibit GALK activity. Decrease in activity corresponds to inhibition of the enzyme, the desired outcome for this assay. NIH Molecular Libraries Probe Production Network [MLPCN] NIH Chemical Genomics Center [NCGC] Grant: R03 MH085689-01 PI Name: Kent Lai, University of Utah
Two uL/well of ATP-buffer solution (35 uM ATP, 20mM HEPES pH8.0, 5 mM MgCl2, 60 mM NaCl, 1 mM DTT, 0.01% BSA final concentration) was dispensed into 1536-well, assay plates (Greiner, solid white medium-binding plates) with Aurora Discovery BioRAPTR Flying Reagent Dispenser (FRD; Beckton-Dickenson). Compound and control solution (23 nL) was transferred to the assay plate using the Kalypsys 1536-pin tool apparatus. Half uL/well GALK-galactose solution (5 nM GALK, 100 uM galactose, 20 mM HEPES pH8.0, 5 mM MgCl2, 60 mM NaCl, 1 mM DTT, 0.01% BSA final concentration) was then added using the FRD yielding a total kinase reaction volume of 2.5 uL/ well. After 1 hour of room temperature incubation, 2.5 uL ADP-Glo reagent A was added and incubated for 15 min. Five micorliter of ADP-Glo reagent B was then added per well and incubated for additional 15 min at room temperature. Luminescence was detected with the ViewLux plate reader (Perkin Elmer, Waltham, MA) using a 1 sec exposure time and 2x binning.

Potency, active:
CC1=C(C(=O)Nc2nncs2)C(c2[nH]ncc2Cl)N=C(Nc2nc3ccccc3o2)N1 (stereo not given) 7.69 µM
O=C1CCCC2=C1C(c1ccccc1Cl)N=C(Nc1nc3ccccc3o1)N2 (stereo not given) 13.7 µM
CC1=C(C(=O)Nc2ccon2)C(c2ccccc2Br)N=C(Nc2nc3ccccc3o2)N1 (stereo not given) 7.69 µM
O=C1CCCC2=C1C(c1[nH]ncc1Br)N=C(Nc1nc3ccccc3o1)N2 (stereo not given) 15.3 µM
O=C1CCCC2=C1C(c1[nH]ncc1Cl)N=C(Nc1nc3ccccc3o1)N2 (stereo not given) 5.44 µM and 6.85 µM
O=C1CCCC2=C1C(c1ccccc1Br)N=C(Nc1nc3ccccc3o1)N2 (stereo not given) 4.32 µM
O=C1CCCC2=C1C(c1ccccc1I)N=C(Nc1nc3ccccc3o1)N2 (stereo not given) 3.06 µM
O=C1CCCC2=C1C(c1ccncc1Cl)N=C(Nc1nc3ccccc3o1)N2 (stereo not given) 10.9 µM
CC1=C(C(=O)Nc2ccon2)C2(CCCC2)N=C(Nc2nc3ccccc3o2)N1 7.69 µM

activity, negative = inhibition, inactive:
O=C1C2=C(CN1Cc1ccccc1)NC(Nc1nc3ccccc3o1)=NC2c1ccccc1Cl (stereo not given) -0.242%
CC1=C(C(=O)Nc2ccc(Cl)cc2)C(c2ccccc2Br)N=C(Nc2nc3ccccc3o2)N1 (stereo not given) -26.9%
CNC(=O)C1=C(C)NC(Nc2nc3ccccc3o2)=NC12CCCC2 -10.4%
CC1=C(C(=O)Nc2nc3ccccc3s2)C(c2[nH]ncc2Cl)N=C(Nc2nc3ccccc3o2)N1 (stereo not given) -7.24%
CC1=C(C(=O)Nc2nc3ccccc3s2)C2(CCCC2)N=C(Nc2nc3ccccc3o2)N1 -18.2%
CC1=C(C(=O)Nc2nc3ccccc3s2)C(c2nn(C)cc2Cl)N=C(Nc2nc3ccccc3o2)N1 (stereo not given) -5.67%
CC1=C(C(=O)Nc2noc3ccccc23)C(c2nn(C)cc2Cl)N=C(Nc2nc3ccccc3o2)N1 (stereo not given) -1.71%
CC1=C(C(=O)Nc2noc3ccccc23)C2(CCCC2)N=C(Nc2nc3ccccc3o2)N1 -1.57%
CC1=C(C(=O)NC2CCCC2)C(c2[nH]ncc2Cl)N=C(Nc2nc3ccccc3o2)N1 (stereo not given) -11.9%
CC(C)CN1CC2=C(C1=O)C(c1ccccc1Cl)N=C(Nc1nc3ccccc3o1)N2 (stereo not given) -14.9%
O=C1C2=C(CN1c1ccccc1)NC(Nc1nc3ccccc3o1)=NC2c1ccccc1Cl (stereo not given) -7.05%
